Only some compounds are listed: those with a hit (about 19% of all), similar ones and a draw of the others.
HT1080-NT tox: kills 2HG-producing HT-1080-NT fibrosarcoma cells. Potency, µM (top dose mostly 46.1 µM), most hits filed as cytotoxic. 360,000 tested, 1.6% active. HT-1080-NT fibrosarcoma viability, CellTiter-Glo ATP luminescence, 48 h;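 also: NT is the 2HG producing partner of a matched IDH1 knockdown line; nearly all actives have a fitted effect of over 55% in size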
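HT-1080-NT fibrosarcoma cells (2HG-overproducing), 750 cells/well in RPMI with 5% FBS, dosed after 2 h and incubated 48 h at 37C. CellTiter-Glo luminescence normalized to DMSO and no-cell wells; concentration-response curves fitted and classed.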
DT40 TDP1 CPT: DT40-hTDP1 cell growth loss with CPT. chicken DT40 Tdp1-/-;hTDP1 cells + 20 nM CPT, ATP luminescence, 48 h. Potency, µM (highest dose often 46.2 µM), actives largely listed as inhibitors. 420,000 tested, 12% active; also: nearly all actives have a fitted effect of over 55% in size
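Chicken DT40 Tdp1-/- cells complemented with human TDP1, 400 cells/well, exposed to compounds plus 20 nM camptothecin for at least 48 h at 37 C; viability read as ATP content by CellTiter-Glo luminescence.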
KB-3-1 tox: kills parental KB-3-1 adenocarcinoma cells; 400,000 tested, 1.4% active; KB-3-1 viability, CellTiter-Glo ATP luminescence, 72 h; Potency, µM (top dose mostly 46.1 µM), hits mostly cytotoxic; also: nearly all actives have a fitted effect of over 60% in size
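Parental KB-3-1 viability, qHTS format: 72 h compound exposure, 37 °C; CellTiter-Glo; media-only wells and DMSO plates as controls; concentration-effect fits on corrected data.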
KB-V1 MDR tox: KB-V1 MDR subline cytotoxicity; Potency, µM (doses to about 46.1 µM), usual class: cytotoxic; 400,000 tested, 3.4% active; KB-V1 MDR cells viability, CellTiter-Glo, 72 h; also: nearly all actives have a fitted effect of over 60% in size
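Readout: CellTiter-Glo luminescence, 10 min after addition. Cells: KB-V1 MDR subline, 72 h at 37 degrees C with compound. Analysis: corrected, normalized data fitted to concentration-effect curves.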
HT1080 IDH1KD tx: kills HT-1080 cells with IDH1 knockdown; Potency, µM (series often up to 46.1 µM), hits mostly cytotoxic; 360,000 tested, 2% active; AID 686971; HT-1080 IDH1 knockdown viability, ATP luminescence, 48 h
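Using the IDH1-knockdown HT-1080 line run in the same batch and compound series as the NT line, viability after 48 h at 37 °C was determined by CellTiter-Glo luminescence and expressed as % activity.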
TDP1 cell noCPT: qHTS for Inhibitors of human tyrosyl-DNA phosphodiesterase 1 (TDP1): qHTS in cells in absence of CPT; DT40 Tdp1-/- hTDP1 cells, no CPT, ATP luminescence, 48 h; Potency, µM (titrated, usually from 46.2 µM), actives largely listed as inhibitors; 420,000 tested, 15% active; AID 686978, 2013; also: nearly all actives have a fitted effect of over 55% in size
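Cells were dispensed at 400 per well, compounds added by pin tool, plates incubated ≥48 hr at 37 °C, then CellTiter-Glo added for 30 min at room temperature before luminescence reading. Line: DT40 Tdp1-/- complemented with hTDP1; camptothecin omitted.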
Large screens that a line does not name were inactive. Calls follow the shape of the dose curve; as a rule, active = well fitted curve in the direction sought with a large enough effect; inconclusive = small, poorly fitted or top-dose-only effect, or another doubt; inactive = no such curve, though single readings can be large; an effect the other way counts as inactive or inconclusive.

CCC1Oc2ccc(C)cc2N(CC(=O)N2CCN(c3ccccc3OC)CC2)C1=O (configuration not stated)	DT40 TDP1 CPT inconclusive, TDP1 cell noCPT 16µM (no result: HT1080-NT tox, KB-3-1 tox, KB-V1 MDR tox, HT1080 IDH1KD tx)
CCOc1ccc(NC(=S)N(CCc2c(C)[nH]c3ccccc23)Cc2ccco2)cc1	DT40 TDP1 CPT 13µM, TDP1 cell noCPT inconclusive
COc1ccc(-c2nc(Cn3c(SCc4ccc(C)cc4)nc4ccncc43)c(C)o2)cc1OC	HT1080-NT tox inconclusive, DT40 TDP1 CPT inconclusive, HT1080 IDH1KD tx inconclusive, TDP1 cell noCPT inconclusive
COc1cc(OC)cc(N(C(=O)CNC(=O)c2ccco2)C(C(=O)NCC2CCCO2)c2ccccc2)c1 (configuration not stated)	KB-3-1 tox inconclusive, TDP1 cell noCPT inconclusive
COc1ccc(N(CC(=O)N2CCc3ccccc3C2)S(=O)(=O)c2ccc(C)cc2)cc1Cl	DT40 TDP1 CPT inconclusive, TDP1 cell noCPT 16.4µM (no result: HT1080-NT tox, HT1080 IDH1KD tx)
Cc1ccc(NS(=O)(=O)c2ccc(NC(=O)C3CCCO3)cc2)cc1 (configuration not stated)	DT40 TDP1 CPT inconclusive, KB-V1 MDR tox 13µM, TDP1 cell noCPT 12µM
O=C(CNC(=O)c1ccc(Br)o1)NC1CCCCC1	none
CCOc1ccc(S(=O)(=O)NCCC(=O)N2CCN(c3ccc(OC)cc3)CC2)cc1	DT40 TDP1 CPT inconclusive, TDP1 cell noCPT 21µM
NC1C(O)OC(CO)[C@@H](O)[C@@H]1O[C@H]1O[C@@H](C(=O)O)C(O)C(O)C1O (some centres not stated)	none (no result: HT1080-NT tox, KB-3-1 tox, KB-V1 MDR tox, HT1080 IDH1KD tx)
Cn1nc(C(C)(C)C)cc1NC(=O)C1(C)CCN1C(=O)CCc1ccccc1 (configuration not stated)	DT40 TDP1 CPT inconclusive, TDP1 cell noCPT inconclusive
Cc1ccc(N(CCC#N)C(=O)CCl)cc1C	HT1080-NT tox 9.2µM, DT40 TDP1 CPT inconclusive, KB-3-1 tox inconclusive, KB-V1 MDR tox inconclusive, HT1080 IDH1KD tx 13µM, TDP1 cell noCPT 7.3µM
O=C(NCCc1ccc(F)cc1)c1ccc(S(=O)(=O)N2CCCC2)cc1	KB-V1 MDR tox inconclusive
COC(=O)c1ccc(C2NC(c3ccc4c(c3)OCO4)=CC(c3ccccc3O)N2)cc1 (configuration not stated)	DT40 TDP1 CPT 7.1µM, TDP1 cell noCPT 6.3µM (no result: HT1080-NT tox, HT1080 IDH1KD tx)
Nc1nc(SCC(=O)Nc2ccc(Cl)c(S(=O)(=O)N3CCOCC3)c2)n[nH]1	none
Cc1ccc(S(=O)(=O)N2C[C@H]3C(=O)C[C@@H](c4ccccc4F)N(S(=O)(=O)c4ccc(C)cc4)[C@H]3C[C@H]2c2cccc3ccccc23)cc1	none
O=[N+]([O-])c1ccc(SCCO)nc1SCCO	TDP1 cell noCPT inconclusive
CCc1ccc2[nH]c(=O)c(CN(Cc3ccccc3)Cc3nnnn3C(C)(C)C)cc2c1	DT40 TDP1 CPT 14µM, KB-3-1 tox inconclusive, TDP1 cell noCPT 11µM (no result: HT1080-NT tox, HT1080 IDH1KD tx)
CC1(C(=O)NCC2CC2)Cc2c(-c3cccc(C(N)=O)c3)ccnc2O1 (configuration not stated)	DT40 TDP1 CPT inconclusive, KB-V1 MDR tox inconclusive, TDP1 cell noCPT inconclusive
COc1ccc(NC(=O)CN(C)CC(=O)c2c(C)[nH]c3ccccc23)cc1	DT40 TDP1 CPT inconclusive, KB-V1 MDR tox 7.31µM, TDP1 cell noCPT inconclusive
CCCNC(=O)C1(C)CCCN(CC(=O)c2ccc3c(c2)OCCO3)C1 (configuration not stated)	none
Cc1ccsc1CNC(=O)c1c(-c2ccccc2)noc1C	none
CCCN1C(C(=O)c2ccccc2)=C(OC(=O)c2ccc(F)cc2)c2ccccc2S1(=O)=O	DT40 TDP1 CPT 5.2µM, TDP1 cell noCPT 4.6µM (no result: HT1080-NT tox, KB-3-1 tox, KB-V1 MDR tox, HT1080 IDH1KD tx)
CC(Nc1nc(-c2ccc(F)cc2)cs1)c1nc2cc(Cl)c(Cl)cc2n1CCCO (configuration not stated)	HT1080-NT tox inconclusive, DT40 TDP1 CPT inconclusive, KB-3-1 tox inconclusive, HT1080 IDH1KD tx inconclusive, TDP1 cell noCPT inconclusive
COC(=O)C(=Cc1ccc(OCc2ccc([N+](=O)[O-])cc2)c(OC)c1)C(=O)OC	HT1080-NT tox inconclusive, DT40 TDP1 CPT 9.2µM, KB-V1 MDR tox inconclusive, HT1080 IDH1KD tx inconclusive, TDP1 cell noCPT 13µM
COc1cnc(-c2ccccn2)nc1Sc1ccc(Cl)cc1	DT40 TDP1 CPT 1.3µM, KB-3-1 tox inconclusive, KB-V1 MDR tox inconclusive, TDP1 cell noCPT 1.5µM
CCOc1ccc(-c2nc(N)ncc2Oc2ccccc2Br)c(O)c1	HT1080-NT tox inconclusive, DT40 TDP1 CPT inconclusive, HT1080 IDH1KD tx 23µM, TDP1 cell noCPT inconclusive
